Measurements published in PubChem BioAssay AID1159580 (chemical genetic matrix, 2015).
The campaign covered roughly 5,500 compounds. About 2,000 (36%) were called active. Not shown: some 18% with an inconclusive outcome. Rule as the data show it: active = normalized growth mostly below about 0.91 (no sharp cut-off); inconclusive = no clear call, values can overlap the other calls; inactive = mostly above about 0.92. Some of the results follow.

Test: chemical genetic growth profiling, strain panel (AID 1159580);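 also: tested at 20 µM; growth read once vehicle control cultures reached saturation at 30 °C; 1 = growth at the plate median or of vehicle wells; lower values mean less growth of the strain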
Details: growth OD

Measured: normalized growth

COC(=O)[C@@H]1C(O)CC[C@H]2CN3CCc4c([nH]c5ccccc45)[C@@H]3C[C@@H]21 (some centres not stated)
inactive: S. cerevisiae deletion strains, locus YJR075W, strain HOC1, stronger effect = lower value 0.993 | S. cerevisiae deletion strains, locus YKL009W, strain mrt4, stronger effect = lower value 0.968 | S. cerevisiae deletion strains, locus YKL068W, stronger effect = lower value 0.982 | S. cerevisiae deletion strains, locus YKL085W, strain MDH1 (second series), stronger effect = lower value 0.982 | S. cerevisiae deletion strains, locus YKL085W, strain MDH1, stronger effect = lower value 0.982 | S. cerevisiae deletion strains, locus YKL160W, strain elf1, stronger effect = lower value 1.01 | S. cerevisiae deletion strains, locus YKL190W, strain CNB1, stronger effect = lower value 0.994 | S. cerevisiae deletion strains, locus YKR001C, strain vps1, stronger effect = lower value 0.979 | S. cerevisiae deletion strains, locus YKR026C, strain gcn3, stronger effect = lower value 1.01 | S. cerevisiae deletion strains, locus YKR091W, strain srl3, stronger effect = lower value 1.02 | S. cerevisiae deletion strains, locus YLL001W, strain dnm1, stronger effect = lower value 1.02 | S. cerevisiae deletion strains, locus YLL026W, stronger effect = lower value 1.01 | S. cerevisiae deletion strains, locus YLL041C, strain sdh2, stronger effect = lower value 1.02 | S. cerevisiae deletion strains, locus YLR027C, strain aat2, stronger effect = lower value 1.01 | S. cerevisiae deletion strains, locus YLR039C, strain RIC1, stronger effect = lower value 0.977 | S. cerevisiae deletion strains, locus YLR058C, strain SHM2, stronger effect = lower value 0.988 | S. cerevisiae deletion strains, locus YLR102C, strain apc9, stronger effect = lower value 0.995 | S. cerevisiae deletion strains, locus YLR113W, strain HOG1, stronger effect = lower value 1 | S. cerevisiae deletion strains, locus YLR221C, strain rsa3, stronger effect = lower value 1 | S. cerevisiae deletion strains, locus YLR258W, strain gsy2, stronger effect = lower value 1.01 | S. cerevisiae deletion strains, locus YLR262C, strain YPT6 (second series), stronger effect = lower value 1 | S. cerevisiae deletion strains, locus YLR262C, strain YPT6, stronger effect = lower value 0.962 | S. cerevisiae deletion strains, locus YLR268W, strain sec22, stronger effect = lower value 1.01 | S. cerevisiae deletion strains, locus YLR320W, strain mms22, stronger effect = lower value 1.01 | S. cerevisiae deletion strains, locus YLR330W, strain CHS5, stronger effect = lower value 0.996 | S. cerevisiae deletion strains, locus YLR342W, strain FKS1 (second series), stronger effect = lower value 0.978 | S. cerevisiae deletion strains, locus YLR342W, strain FKS1, stronger effect = lower value 1.01 | S. cerevisiae deletion strains, locus YLR357W, strain rsc2, stronger effect = lower value 1.01 | S. cerevisiae deletion strains, locus YLR370C, strain arc18, stronger effect = lower value 1.02 | S. cerevisiae deletion strains, locus YLR371W, strain rom2, stronger effect = lower value 0.976 | S. cerevisiae deletion strains, locus YLR384C, strain iki3, stronger effect = lower value 1.02 | S. cerevisiae deletion strains, locus YLR418C, strain cdc73, stronger effect = lower value 1.05 | S. cerevisiae deletion strains, locus YML016C, strain PPZ1, stronger effect = lower value 0.983 | S. cerevisiae deletion strains, locus YML032C, strain rad52, stronger effect = lower value 0.971 | S. cerevisiae deletion strains, locus YML120C, strain ndi1, stronger effect = lower value 1.02 | S. cerevisiae deletion strains, locus YML124C, strain tub3, stronger effect = lower value 0.991 | S. cerevisiae deletion strains, locus YMR058W, strain fet3, stronger effect = lower value 1.01 | S. cerevisiae deletion strains, locus YMR078C, strain ctf18, stronger effect = lower value 0.988 | S. cerevisiae deletion strains, locus YMR125W, strain sto1, stronger effect = lower value 1 | S. cerevisiae deletion strains, locus YMR129W, stronger effect = lower value 1.01 | S. cerevisiae deletion strains, locus YMR205C, strain PFK2, stronger effect = lower value 1.03 | S. cerevisiae deletion strains, locus YMR223W, strain ubp8, stronger effect = lower value 0.97 | S. cerevisiae deletion strains, locus YMR231W, strain pep5, stronger effect = lower value 1.01 | S. cerevisiae deletion strains, locus YMR263W, strain SAP30, stronger effect = lower value 0.995 | S. cerevisiae deletion strains, locus YMR307W, strain GAS1, stronger effect = lower value 1 | S. cerevisiae deletion strains, locus YNL067W, strain RPL9B, stronger effect = lower value 1.01 | S. cerevisiae deletion strains, locus YNL071W, strain lat1, stronger effect = lower value 1.02 | S. cerevisiae deletion strains, locus YNL128W, strain TEP1, stronger effect = lower value 1 | S. cerevisiae deletion strains, locus YNL153C, strain GIM3, stronger effect = lower value 1.01 | S. cerevisiae deletion strains, locus YNL183C, strain NPR1, stronger effect = lower value 0.973 | S. cerevisiae deletion strains, locus YNL209W, strain ssb2, stronger effect = lower value 1.01 | S. cerevisiae deletion strains, locus YNL233W, strain BNI4, stronger effect = lower value 1.01 | S. cerevisiae deletion strains, locus YNL248C, strain rpa49, stronger effect = lower value 1.01 | S. cerevisiae deletion strains, locus YNL250W, strain rad50, stronger effect = lower value 0.975 | S. cerevisiae deletion strains, locus YNL271C, strain bni1, stronger effect = lower value 0.987 | S. cerevisiae deletion strains, locus YNL298W, strain CLA4, stronger effect = lower value 0.975 | S. cerevisiae deletion strains, locus YNL307C, strain MCK1, stronger effect = lower value 0.996 | S. cerevisiae deletion strains, locus YNL322C, strain KRE1 (second series), stronger effect = lower value 1.01 | S. cerevisiae deletion strains, locus YNL322C, strain KRE1, stronger effect = lower value 0.99 | S. cerevisiae deletion strains, locus YNR049C, strain mso1, stronger effect = lower value 1.01 | S. cerevisiae deletion strains, locus YNR052C, strain pop2, stronger effect = lower value 0.989 | S. cerevisiae deletion strains, locus YOL006C, strain TOP1, stronger effect = lower value 1.01 | S. cerevisiae deletion strains, locus YOL012C, strain htz1 0.815 | S. cerevisiae deletion strains, locus YOL147C, strain pex11, stronger effect = lower value 0.99 | S. cerevisiae deletion strains, locus YOR001W, strain rrp6, stronger effect = lower value 1.02 | S. cerevisiae deletion strains, locus YOR061W, strain CKA2, stronger effect = lower value 0.996 | S. cerevisiae deletion strains, locus YOR069W, strain VPS5, stronger effect = lower value 0.992 | S. cerevisiae deletion strains, locus YOR070C, strain gyp1, stronger effect = lower value 1.02 | S. cerevisiae deletion strains, locus YOR080W, strain dia2, stronger effect = lower value 1.01 | S. cerevisiae deletion strains, locus YOR083W, strain WHI5, stronger effect = lower value 1 | S. cerevisiae deletion strains, locus YOR106W, strain vam3, stronger effect = lower value 0.997 | S. cerevisiae deletion strains, locus YOR136W, strain idh2, stronger effect = lower value 0.99 | S. cerevisiae deletion strains, locus YOR144C, strain elg1, stronger effect = lower value 0.983 | S. cerevisiae deletion strains, locus YOR184W, strain ser1, stronger effect = lower value 0.981 | S. cerevisiae deletion strains, locus YOR231W, strain MKK1, stronger effect = lower value 1.02 | S. cerevisiae deletion strains, locus YOR265W, strain rbl2, stronger effect = lower value 0.998 | S. cerevisiae deletion strains, locus YOR270C, strain vph1, stronger effect = lower value 1 | S. cerevisiae deletion strains, locus YOR290C, strain snf2, stronger effect = lower value 0.971 | S. cerevisiae deletion strains, locus YOR316C, strain cot1, stronger effect = lower value 0.981 | S. cerevisiae deletion strains, locus YPL051W, strain arl3, stronger effect = lower value 0.995 | S. cerevisiae deletion strains, locus YPL055C, strain LGE1, stronger effect = lower value 1.01 | S. cerevisiae deletion strains, locus YPL078C, strain atp4, stronger effect = lower value 1.03 | S. cerevisiae deletion strains, locus YPL106C, strain sse1, stronger effect = lower value 1 | S. cerevisiae deletion strains, locus YPL240C, strain hsp82, stronger effect = lower value 1.01 | S. cerevisiae deletion strains, locus YPL241C, strain CIN2, stronger effect = lower value 0.99 | S. cerevisiae deletion strains, locus YPL256C, strain CLN2, stronger effect = lower value 1 | S. cerevisiae deletion strains, locus YPR119W, strain clb2, stronger effect = lower value 0.994 | S. cerevisiae deletion strains, locus YPR141C, strain kar3, stronger effect = lower value 0.981 | S. cerevisiae deletion strains, locus YPR163C, strain tif3, stronger effect = lower value 0.988 | S. cerevisiae deletion strains, locus YPR167C, strain met16, stronger effect = lower value 0.994 | S. cerevisiae deletion strains, strain wtn01, stronger effect = lower value 0.995 | S. cerevisiae strains, strain wild type, stronger effect = lower value 0.998
